About 2,000 (36%) of roughly 5,500 compounds were called active. Roughly 18% stayed inconclusive and do not appear here. No stated cut-off is given here; in the data, active means normalized growth mostly below about 0.91 (no sharp cut-off); inconclusive means no clear call, values can overlap the other calls; inactive means mostly above about 0.92. The list shows a part of the results.
Assay: chemical genetic growth profiling, strain panel (AID 1159580);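 further: tested at 20 µM; growth read once vehicle control cultures reached saturation at 30 °C; 1 = growth at the plate median or of vehicle wells; lower values mean less growth of the strain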
Settings: S. cerevisiae deletion strains, growth OD
[1] = locus YAL040C, strain CLN3, active compounds read low
[2] = locus YDR363W, strain ESC2, active compounds read low
[3] = locus YER002W, strain NOP16, active compounds read low
[4] = locus YGR078C, strain PAC10, active compounds read low
[5] = locus YMR263W, strain SAP30, active compounds read low
[6] = locus YMR307W, strain GAS1, active compounds read low
[7] = locus YNL175C, strain NOP13, active compounds read low
[8] = locus YNL197C, strain WHI3, active compounds read low
[9] = locus YNL224C, strain SQS1, active compounds read low
[10] = locus YOR083W, strain WHI5 (second series), active compounds read low
[11] = locus YHR030C, strain SLT2, active compounds read low
[12] = locus YHR079C, strain IRE1, active compounds read low
[13] = locus YJL095W, strain BCK1, active compounds read low
[14] = locus YJR066W, strain TOR1, active compounds read low
[15] = locus YLR113W, strain HOG1, active compounds read low
[16] = locus YNL183C, strain NPR1, active compounds read low
[17] = locus YOR231W, strain MKK1, active compounds read low
[18] = locus YPL256C, strain CLN2, active compounds read low

Measured: normalized growth

CCn1c(=O)[nH]c2cc(Cl)c(Cl)cc21
inactive: [1] 0.99 | locus YCL061C, strain MRC1 (second series), active compounds read low 1.01 | [2] 0.992 | [3] 0.986 | [4] 0.992 | [5] 1 | [6] 1 | [7] 0.98 | [8] 1 | [9] 1 | locus YNL322C, strain KRE1, active compounds read low 1.01 | [10] 1.04

COC1=C(OC)C(=O)c2ccccc2C1=O
inactive: [1] 0.962 | [3] 0.985 | [4] 0.995 | locus YJR075W, strain HOC1, active compounds read low 0.998 | [5] 1.02 | [7] 0.978 | [8] 0.941 | [9] 0.977 | [10] 0.883
active: [2] 0.734 | [6] 0.886 | locus YNL153C, strain GIM3, active compounds read low 0.703

O=C1C=CC(=O)c2ccccc21
inactive: locus YER111C, strain swi4, active compounds read low 0.917 | locus YJL129C, strain trk1, active compounds read low 0.951
active: locus YAL021C, strain ccr4, active compounds read low 0.0676 | locus YAL026C, strain drs2, active compounds read low 0.0697 | locus YAL030W, strain snc1, active compounds read low 0.0571 | locus YBL061C, strain skt5, active compounds read low 0.0618 | locus YBR009C, strain hhf1, active compounds read low 0.064 | locus YBR023C, strain chs3, active compounds read low 0.0634 | locus YBR171W, strain sec66, active compounds read low 0.0895 | locus YBR231C, strain swc5, active compounds read low 0.0652 | locus YBR279W, strain paf1, active compounds read low 0.0871 | locus YCL011C, strain gbp2, active compounds read low 0.0594 | locus YCL016C, strain dcc1, active compounds read low 0.0722 | locus YCL061C, strain MRC1, active compounds read low 0.0703 | locus YCL069W, strain vba3, active compounds read low 0.0688 | locus YCR088W, strain abp1, active compounds read low 0.0699 | locus YDL005C, strain med2, active compounds read low 0.0758 | locus YDL040C, strain nat1, active compounds read low 0.0706 | locus YDR001C, strain nth1, active compounds read low 0.0722 | locus YDR069C, strain doa4, active compounds read low 0.0698 | locus YDR137W, strain rgp1, active compounds read low 0.288 | locus YDR159W, strain sac3, active compounds read low 0.36 | locus YDR195W, strain ref2 0.13 | locus YDR297W, strain sur2, active compounds read low 0.0592 | locus YDR334W, strain swr1, active compounds read low 0.0769 | locus YDR335W, strain msn5, active compounds read low 0.0683 | locus YDR392W, strain spt3, active compounds read low 0.109 | locus YEL003W, strain gim4, active compounds read low 0.0565 | locus YEL037C, strain rad23, active compounds read low 0.0781 | locus YEL061C, strain CIN8 (second series), active compounds read low 0.0717 | locus YER015W, strain faa2, active compounds read low 0.0627 | locus YER016W, strain bim1, active compounds read low 0.0642 | locus YER155C, strain BEM2 (second series), active compounds read low 0.107 | locus YFR010W, strain ubp6, active compounds read low 0.0794 | locus YGL167C, strain pmr1, active compounds read low 0.0772 | locus YGL173C, strain kem1, active compounds read low 0.0709 | locus YGL227W, strain vid30, active compounds read low 0.0707 | locus YGL240W, strain doc1, active compounds read low 0.0798 | locus YGL253W, strain hxk2, active compounds read low 0.0667 | locus YHR013C, strain ard1, active compounds read low 0.138 | locus YHR027C, strain rpn1, active compounds read low 0.0646 | [11] 0.102 | [12] 0.12 | locus YHR142W, strain chs7, active compounds read low 0.0814 | locus YJL092W, strain hpr5, active compounds read low 0.074 | locus YJL095W, strain BCK1 (second series), active compounds read low 0.0589 | [13] 0.116 | locus YJL115W, strain asf1, active compounds read low 0.0842 | locus YJL154C, strain vps35, active compounds read low 0.0701 | locus YJL164C, strain tpk1, active compounds read low 0.0603 | locus YJL166W, strain qcr8, active compounds read low 0.0677 | locus YJL187C, strain SWE1, active compounds read low 0.0597 | [14] 0.116 | locus YKL160W, strain elf1, active compounds read low 0.0712 | locus YKR026C, strain gcn3, active compounds read low 0.0708 | locus YKR091W, strain srl3, active compounds read low 0.0627 | locus YLL001W, strain dnm1, active compounds read low 0.071 | locus YLL026W, active compounds read low 0.0579 | locus YLL041C, strain sdh2, active compounds read low 0.0596 | locus YLR027C, strain aat2, active compounds read low 0.0574 | [15] 0.135 | locus YLR221C, strain rsa3, active compounds read low 0.0579 | locus YLR258W, strain gsy2, active compounds read low 0.0611 | locus YLR262C, strain YPT6 (second series), active compounds read low 0.0853 | locus YLR320W, strain mms22, active compounds read low 0.0864 | locus YLR342W, strain FKS1, active compounds read low 0.0683 | locus YLR357W, strain rsc2, active compounds read low 0.137 | locus YLR370C, strain arc18, active compounds read low 0.0746 | locus YLR384C, strain iki3, active compounds read low 0.0643 | locus YML120C, strain ndi1, active compounds read low 0.827 | locus YMR058W, strain fet3, active compounds read low 0.0712 | locus YMR125W, strain sto1, active compounds read low 0.0829 | locus YMR129W, active compounds read low 0.0615 | locus YMR205C, strain PFK2, active compounds read low 0.092 | locus YMR231W, strain pep5, active compounds read low 0.0667 | locus YNL071W, strain lat1, active compounds read low 0.0615 | [16] 0.338 | locus YNL209W, strain ssb2, active compounds read low 0.0608 | locus YNL248C, strain rpa49, active compounds read low 0.0841 | locus YNL322C, strain KRE1 (second series), active compounds read low 0.0674 | locus YNR049C, strain mso1, active compounds read low 0.0752 | locus YOR001W, strain rrp6, active compounds read low 0.0696 | locus YOR070C, strain gyp1, active compounds read low 0.0608 | locus YOR080W, strain dia2, active compounds read low 0.114 | locus YOR083W, strain WHI5, active compounds read low 0.0702 | locus YOR106W, strain vam3, active compounds read low 0.0684 | [17] 0.111 | locus YOR265W, strain rbl2, active compounds read low 0.0588 | locus YOR270C, strain vph1, active compounds read low 0.124 | locus YOR290C, strain snf2, active compounds read low 0.842 | locus YPL051W, strain arl3, active compounds read low 0.0626 | locus YPL078C, strain atp4, active compounds read low 0.41 | locus YPL106C, strain sse1, active compounds read low 0.0998 | locus YPL240C, strain hsp82, active compounds read low 0.0586 | [18] 0.128

COC1=C(OC)C(=O)C(CCCCCCCCCCO)=C(C)C1=O
inactive: [11] 0.964 | [12] 0.937 | [13] 0.982 | [14] 0.934 | [15] 0.922 | [16] 0.92 | [17] 0.972 | [18] 0.964
